This is a sample that favours compounds with a hit; in the whole collection about 3.3% have one here.
Casp6 inh: human caspase-6 inhibitors, primary screen, biochemical, VEID-R110 fluorescence, single point, set 2; inhibition, % at 12.5 µM; P55212; purified caspase-6, Z-VEID-R110 cleavage fluorescence; AID 686996, 2013; 350,000 compounds, 0.53% hits;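 active means mean inhibition across replicates at least about 35%, with every replicate also reaching that limit, limit read from the data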
SIRT5 block: SIRT5 desuccinylase inhibitors, primary screen, biochemical, fluorescence imaging, single point, set 5; Purified SirT5, succinyl-peptide AMC, trypsin-coupled fluorescence; inhibition, % at 15 µM; 330,000 compounds, 1.1% hits; in the data active means inhibition above about 15%
INS-1E GSIS act: GLuc luminescence reporter in INS-1E cells, primary screen for activators of glucose-dependent secretion of insulin; INS-1E GLuc reporter insulin secretion, 2-3 h; activation, % at 16.6 µM; 370,000 compounds, 0.61% hits;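 active means lowest replicate activation of at least 40%, so every replicate reaches that level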
FGF22 binding-1: binders of human FGF22 protein, primary screen, FGF22 synaptogenesis inhibitor project, biophysical, thermal shift, single point. activity (Tm shift, normalised), % at 9.99 µM. Fibroblast growth factor 22 (Homo sapiens), Q9HCT0. 340,000 compounds, 1.5% hits. recombinant FGF22 thermal shift, SYPRO orange fluorescence; percent of sucrose octasulfate shift, DMSO zero;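 active means mean Tm shift, scaled 0 neutral to 100 positive control, at about 1.3% or above, every replicate too, limit read from the data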
ERAP1 inh: human ERAP1 aminopeptidase inhibitors, primary screen, biochemical, single point, plate reader | Endoplasmic reticulum aminopeptidase 1 (Homo sapiens), Q9NZ08 | recombinant ERAP1, Leu-AMC fluorescence, 60 min | inhibition, % at 10.7 µM | 340,000 compounds, 0.15% hits | AID 652197, 2013;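 active means mean replicate inhibition of at least 30%, or all replicates individually reaching that 30% level; inactive means mean below 30% and not every replicate reaching it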
Target sequence (Q9NZ08 whole entry, looked up): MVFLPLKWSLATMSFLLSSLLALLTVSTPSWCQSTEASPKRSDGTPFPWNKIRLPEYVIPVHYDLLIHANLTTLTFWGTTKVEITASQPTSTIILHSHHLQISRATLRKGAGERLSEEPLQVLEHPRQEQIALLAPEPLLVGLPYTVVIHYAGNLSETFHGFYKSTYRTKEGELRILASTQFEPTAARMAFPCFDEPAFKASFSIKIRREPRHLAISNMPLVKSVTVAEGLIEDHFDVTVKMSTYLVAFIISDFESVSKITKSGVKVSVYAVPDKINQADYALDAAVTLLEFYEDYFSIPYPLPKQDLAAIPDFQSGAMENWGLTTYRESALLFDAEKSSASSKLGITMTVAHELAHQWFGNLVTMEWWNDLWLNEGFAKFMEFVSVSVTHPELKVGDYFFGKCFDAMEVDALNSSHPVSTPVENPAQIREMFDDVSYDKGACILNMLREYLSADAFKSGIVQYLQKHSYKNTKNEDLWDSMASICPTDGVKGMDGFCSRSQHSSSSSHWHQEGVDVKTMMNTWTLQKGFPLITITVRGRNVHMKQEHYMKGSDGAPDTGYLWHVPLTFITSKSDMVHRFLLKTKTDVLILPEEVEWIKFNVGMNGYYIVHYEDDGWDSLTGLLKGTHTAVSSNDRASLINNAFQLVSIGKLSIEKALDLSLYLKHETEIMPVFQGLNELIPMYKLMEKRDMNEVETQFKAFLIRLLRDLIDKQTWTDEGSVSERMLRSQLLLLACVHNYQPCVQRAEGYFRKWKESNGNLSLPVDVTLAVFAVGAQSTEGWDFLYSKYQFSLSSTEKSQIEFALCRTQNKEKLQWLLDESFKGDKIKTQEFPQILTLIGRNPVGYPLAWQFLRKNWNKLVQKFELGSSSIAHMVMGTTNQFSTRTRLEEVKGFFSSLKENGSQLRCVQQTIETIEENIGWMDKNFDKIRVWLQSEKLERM
FGF22 binding-2: binders of human FGF22 protein, dose response, FGF22 synaptogenesis inhibitor project, biophysical, thermal shift, cherry-pick retest | recombinant FGF22 thermal shift, SYPRO orange fluorescence | shares compounds with FGF22 binding-1 | 1,000 compounds, 2% hits | thermal shift activity, °C (ΔTm) at 38 µM;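 active means fitted rise in melting shift crosses a set limit at or below the top valid dose tested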
SYPRO no-protein: compound-only thermal shift signal without protein, dose response, artefact control for FGF22 binder project, biochemical, cherry-picked samples, RT-PCR instrument | AID 743019, 2013 | AC50, µM (doses to about 38 µM) | 1,000 compounds, 2% hits | shares compounds with FGF22 binding-1 | compound-only SYPRO orange thermal shift counter-screen, no protein;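 active means rising signal whose fitted curve reaches the 0.54 level within the top valid dose, showing a melting point, actives reach about 13 µM in these data; inactive means the rest, including activity in the opposite direction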; further: value is where the raw curve crosses a fixed level and not half-maximal
Each line names hits and unclear results; the compound was inactive in the other large screens (follow-up assays come after a bar, where shown).

CCc1ccc2nc(N)sc2c1	FGF22 binding-1 2.4 | FGF22 binding-2 inactive | SYPRO no-protein inactive
CN(C(=O)CCc1nnc(CCCCc2ccccc2)o1)C1CCOCC1	FGF22 binding-1 1.4 | FGF22 binding-2 inactive | SYPRO no-protein inactive
O=C(NNC(=O)C1CCN(S(=O)(=O)c2ccccc2C(F)(F)F)CC1)c1ccccc1O	FGF22 binding-1 2.6 | FGF22 binding-2 inactive | SYPRO no-protein inactive
O=C1C2C(C(=O)N1CCc1ccccc1)C1C=CC2C12CC2 (centres undefined)	FGF22 binding-1 2.5 | FGF22 binding-2 inactive | SYPRO no-protein inactive
O=[N+]([O-])c1ccc(N/N=C/c2ccc[nH]2)cc1	FGF22 binding-1 3.1 | FGF22 binding-2 inactive | SYPRO no-protein inactive
CC1CC(CC(=O)NC(=S)Nc2ccccc2Cl)C(=O)O1 (centres undefined)	FGF22 binding-1 1.6 | FGF22 binding-2 inactive | SYPRO no-protein inactive
Nc1nc(-c2cccnc2)nn1C(=O)c1ccc(F)cc1	FGF22 binding-1 1.7 | FGF22 binding-2 inactive | SYPRO no-protein inactive
COc1ccc(NC(=O)N(C)C[C@@H]2Oc3ccc(NC(=O)Cc4ccccc4)cc3C(=O)N([C@H](C)CO)C[C@H]2C)cc1	FGF22 binding-1 1.5 | FGF22 binding-2 inactive | SYPRO no-protein inactive
O=C(Cc1ccccc1)N1CC(=O)N2[C@H](C1)[C@@H](c1ccc(-c3cccc(F)c3)cc1)[C@@H]2CO	none (no result: FGF22 binding-1)
Cc1nc(NC(=O)C2CC2)sc1C(=O)Nc1ccccc1Cl	FGF22 binding-1 1.9 | FGF22 binding-2 inactive | SYPRO no-protein inactive
O=C(C[C@@H]1CC[C@H]2[C@@H](COC[C@H](O)CN2Cc2cc(F)ccc2F)O1)NCc1ccccc1	none
O=C(NCC1CC1)c1onc(CSc2ccc(F)cc2)c1C(=O)NCC1CC1	FGF22 binding-1 37 (no result: INS-1E GSIS act) | FGF22 binding-2 inactive | SYPRO no-protein 11µM
COc1ccc(NC(=O)N(C)C[C@H]2Oc3ccc(NS(=O)(=O)c4ccc(Cl)cc4)cc3C(=O)N([C@@H](C)CO)C[C@H]2C)cc1	none
O=C(N=C1SC2CS(=O)(=O)CC2N1c1cccc(Cl)c1Cl)C1CC1 (centres undefined)	none
COc1ccc(NC(=O)CN(c2ccc(C(C)C)cc2)S(=O)(=O)c2c(C)noc2C)cc1OC	FGF22 binding-1 13 (no result: SIRT5 block, ERAP1 inh) | FGF22 binding-2 inactive | SYPRO no-protein inactive
Cc1cc(C(=O)O/N=C(\N)c2ccncc2)ccc1[N+](=O)[O-]	FGF22 binding-1 18 (no result: INS-1E GSIS act, ERAP1 inh) | FGF22 binding-2 inactive | SYPRO no-protein inactive
C[C@@H]1CN([C@H](C)CO)C(=O)c2cc(NC(=O)c3ccncc3)ccc2O[C@H]1CN(C)Cc1ccc(C(=O)O)cc1	none
O=C(O)CCN(Cc1ccccc1)S(=O)(=O)c1ccccc1Cl	FGF22 binding-1 2.9 | FGF22 binding-2 inactive | SYPRO no-protein inactive
COc1cccc(NC(=O)Nc2ccc3c(c2)C(=O)N(C)[C@H]2CC[C@@H](CC(=O)O)O[C@@H]2CO3)c1	none (no result: Casp6 inh, SIRT5 block, ERAP1 inh)
CCC(=O)Nc1ccc2c(c1)OC[C@H](C)N(Cc1cncnc1)C[C@H](C)[C@H](OC)CN(C)C2=O	none (no result: Casp6 inh, SIRT5 block, FGF22 binding-1, ERAP1 inh)
N#CCC(=O)Nc1ccc(C(=O)NCCc2c[nH]c3ccccc23)cc1	FGF22 binding-1 1.4 | FGF22 binding-2 inactive | SYPRO no-protein inactive
Cc1ccc(-c2ccc([C@H]3[C@@H](CO)N4C(=O)CN(C(=O)c5ccc(F)cc5)C[C@@H]34)cc2)cc1	FGF22 binding-1 1.8 | FGF22 binding-2 inactive | SYPRO no-protein inactive
COCCNC(=O)[C@@H]1[C@@H](CO)[C@@H]2Cn3c(ccc(-c4cccc(F)c4)c3=O)[C@H]1N2C(=O)NC(C)C	none
O=C(CCN1CCCCC1)N[C@@H]1CC[C@@H](CCNS(=O)(=O)c2ccccc2)O[C@@H]1CO	none
CCCCCCCCCc1conc1C(=O)CP(=O)(OC)OC	none (no result: SIRT5 block, INS-1E GSIS act)
Cc1ccccc1-n1c(=S)[nH]c2nc3c(cc2c1=O)COC(C)(C)C3	none (no result: ERAP1 inh)
CC(C)[C@@H](C)NC(=O)N(C)C[C@@H]1OCc2ccccc2-c2ccccc2C(=O)N([C@@H](C)CO)C[C@@H]1C	none
Cc1ccc(S(=O)(=O)Oc2ccc(/C=C3/C(=N)N4C(=NC3=O)SN=C4S(C)(=O)=O)cc2)cc1	none
C[C@@H]1CN([C@H](C)CO)C(=O)c2cc(NC(=O)Cn3cnnn3)ccc2O[C@@H]1CN(C)S(C)(=O)=O	none
O=C(O)c1cccc(NS(=O)(=O)c2ccc(Cl)c(C(=O)Nc3cccc([N+](=O)[O-])c3)c2)c1	FGF22 binding-1 1.8 (no result: ERAP1 inh) | FGF22 binding-2 inactive | SYPRO no-protein inactive
Cc1ccc(N(CCC#N)C(=O)COC(=O)c2cc(C)no2)cc1	FGF22 binding-1 2.8 | FGF22 binding-2 inactive | SYPRO no-protein inactive
O=C(Cn1[nH]c(=O)c2ccccc2c1=O)Nc1cccnc1	FGF22 binding-1 2.2 (no result: INS-1E GSIS act) | FGF22 binding-2 inactive | SYPRO no-protein inactive
O=C(CN(Cc1ccccc1)S(=O)(=O)c1ccccc1)N/N=C/c1ccccc1C(=O)O	FGF22 binding-1 2.3 | FGF22 binding-2 inactive | SYPRO no-protein inactive
O=c1ccc2nc3ccccc3sc-2c1	FGF22 binding-1 1.7 | FGF22 binding-2 inactive | SYPRO no-protein inactive
O=C(O)c1ccc(NC(=O)c2cccc(S(=O)(=O)Nc3ccc(C(=O)O)cc3)c2)cc1	FGF22 binding-1 2.1 | FGF22 binding-2 inactive | SYPRO no-protein inactive
C[C@H]1CN([C@@H](C)CO)C(=O)c2cc(C#CCc3ccccc3)cnc2O[C@H]1CN(C)C(=O)Cc1cccnc1	none
C=C1[C@@H](O)[C@H](Cc2ccccc2)N(Cc2ccccc2Br)S1(=O)=O	FGF22 binding-1 1.4 (no result: Casp6 inh, SIRT5 block) | FGF22 binding-2 inactive | SYPRO no-protein inactive
COc1ccc(S(=O)(=O)N/N=c2\oc3c(OC)cccc3cc2S(=O)(=O)c2ccc(C)cc2)cc1OC	FGF22 binding-1 1.7 | FGF22 binding-2 inactive | SYPRO no-protein inactive
COc1ccc(C(=O)C2CCCN(C(=O)c3cc(C(C)C)no3)C2)cc1F (centres undefined)	FGF22 binding-1 9.8 | FGF22 binding-2 inactive | SYPRO no-protein inactive

Source: PubChem BioAssay (Broad Institute)
